MITF primary: blocks human microphthalmia-associated transcription factor; hit rate 0.91% among 650,000; inhibition, % at 2.6 µM; AlphaScreen MITF homodimerization, bead proximity signal; in the data active means inhibition above about 50%
Target sequence (O75030 whole entry, looked up): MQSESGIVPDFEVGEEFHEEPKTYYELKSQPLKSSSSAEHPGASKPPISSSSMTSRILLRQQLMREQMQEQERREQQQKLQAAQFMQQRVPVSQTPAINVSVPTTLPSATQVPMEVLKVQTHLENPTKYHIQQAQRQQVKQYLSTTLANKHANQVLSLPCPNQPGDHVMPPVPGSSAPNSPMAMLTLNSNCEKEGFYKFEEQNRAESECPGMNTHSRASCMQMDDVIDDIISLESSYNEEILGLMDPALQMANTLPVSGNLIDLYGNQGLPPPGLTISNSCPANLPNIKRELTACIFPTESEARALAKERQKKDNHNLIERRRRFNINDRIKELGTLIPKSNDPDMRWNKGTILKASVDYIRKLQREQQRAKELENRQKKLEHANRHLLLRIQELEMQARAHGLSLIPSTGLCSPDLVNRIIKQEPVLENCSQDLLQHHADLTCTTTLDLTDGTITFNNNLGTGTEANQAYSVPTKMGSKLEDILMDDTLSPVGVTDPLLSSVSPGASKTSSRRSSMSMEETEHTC
TEAD-YAP block: TEAD-YAP interaction inhibition. HEK-TIYL cells, TEAD-Gal4/YAP UAS-luciferase luminescence. inhibition, % at 9.12 µM. hit rate 1.4% among 640,000. AID 1259422; in the data active means inhibition above about 32%
FBW7 activator: activators of human E3 ligase FBW7 | Q969H0 | AID 1259310 | normalized activity (activation), % at 26.1 µM | AlphaScreen FBW7–phospho-cyclin E peptide binding, activator screen | hit rate 0.13% among 650,000; in the data active means normalized activity above about 1.9%;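 further: purified mutant Fbw7 with reduced substrate affinity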
GPR151 activ: activators of human GPR151 | PathHunter beta-arrestin GPR151 cells, luminescence | Q8TDV0 | hit rate 1% among 650,000 | AID 1508602 | activation, % at 11.2 µM; in the data active means activation above about 4.9%
Each line names hits and unclear results; the compound was inactive in the other large screens. Hits are enriched below; roughly 3.5% of the tested compounds scored in any of these assays.

Cc1sc(NC(=O)CCCC(=O)O)c(C(N)=O)c1-c1ccccc1	TEAD-YAP block 45.3
Cn1c(Nc2nc(Nc3ccc(N4CCOCC4)cc3)c3ncn(-c4ccsc4)c3n2)nc2ccccc21	TEAD-YAP block 35
CCCOc1ccc2ccccc2c1/C=C1\SC(N)=NC1=O	TEAD-YAP block 52
CC(=O)Nc1ccc(CN2CCOc3ccc(C(C)(O)CN(C)C)cc3C2)s1 (stereo unspecified)	none
Cc1ccc(OC(=O)c2nc(S(C)(=O)=O)ncc2Cl)cc1C	TEAD-YAP block 48
CCOc1ccccc1/C=C(\C#N)c1nc(-c2ccc(C)cc2C)cs1	none
CCC(C)Oc1ccccc1C1CC(=O)NC2=C1C(=O)CCC2 (stereo unspecified)	TEAD-YAP block 38.2
COc1ccc(C)cc1Nc1c2c(nc3ncnn13)CCC2	TEAD-YAP block 38
CCCC(c1nnnn1Cc1ccco1)N1CCN(C(=O)c2ccco2)CC1 (stereo unspecified)	none
OCCC1CCCCN1c1ccnc2c(-c3ccoc3)cnn12 (stereo unspecified)	none
CSc1ccc(S(=O)(=O)Nc2ccccc2C(=O)Nc2ccc(F)cc2)cc1	none
Cc1ncoc1C(=O)NC1CCCc2c1cnn2-c1ccc(F)cc1F (stereo unspecified)	TEAD-YAP block 45
O=C(CC1SC2=NCCN2C1=O)Nc1cccc(C(F)(F)F)c1 (stereo unspecified)	none
O=C(CNC1CCCCCC1)Nc1ccccc1N1CCOCC1	none
O=C(Nc1nc2ccccc2[nH]1)c1cccc(I)c1	none
CC(C)(C)NC(=O)c1ccccc1NC(=O)CCc1ccccc1	none
Cc1[nH]n(-c2ccccc2)c(=O)c1C=Nc1ccc(N(C)C)cc1	MITF primary 63
CCOc1ccc(C)cc1S(=O)(=O)Nc1ccc(I)cc1	TEAD-YAP block 42
Oc1c(C(Nc2cccnc2)c2ccccc2F)ccc2cccnc12 (stereo unspecified)	MITF primary 51.0, TEAD-YAP block 74.7
CC(=O)c1cccc(NC(=O)Nc2cccnc2)c1	TEAD-YAP block 32.5
COc1ccccc1-c1ccc(/C=C/C(=O)c2ccco2)o1	none
O=C(Oc1ccc(NS(=O)(=O)c2ccccc2)c2ccccc12)c1ccccc1	TEAD-YAP block 77
CCCNC(=O)C(=O)N/N=C/c1ccc(OC)c(OC)c1	none
c1ccc(N2CCN(c3nc(NCCN4CCOCC4)c4ncn(-c5ccsc5)c4n3)CC2)nc1	TEAD-YAP block 57
O=C(O)CNc1cc(N2CCCCCC2)c2noc3c2c1C(=O)c1ccccc1-3	MITF primary 61, TEAD-YAP block 77
CC(=O)Nc1ccc(CSc2ccccc2)cc1C	none
COc1cc2ccccc2cc1C(=O)Nc1ccc(C(C)=O)cc1	none
c1cc(-c2cc(N3CCC4(CC3)OCCO4)nc(-c3ccncc3)n2)ccn1	none
COc1ccc(N2C(C(C)=O)=NN(c3ccc(Cl)cc3)C2c2ccc(OCc3c(Cl)cccc3Cl)c(OC)c2)cc1 (stereo unspecified)	none
Cc1ccc(S(=O)(=O)Nc2nc3ccccc3nc2Nc2cccc(N(C)C)c2)cc1	TEAD-YAP block 35
O=C(Nc1nccs1)c1cc([N+](=O)[O-])ccc1Cl	TEAD-YAP block 45
COc1ccc(OC)c(/C=C(\NC(=O)c2ccccc2)C(=O)N/N=C/c2cccc(O)c2)c1	FBW7 activator 2.5
CCCNC(=O)CCC(=O)Nc1ncc(-c2ccc(C)cc2)n1C	TEAD-YAP block 93
CC1(C)CC2CC(C)(CN2CC(O)COc2ccccc2)C1 (stereo unspecified)	none
O=C1CCC(NC2CCCCC2)CCN1Cc1ccc2ccccc2c1 (stereo unspecified)	none
Cc1cc(C(=O)CCl)c(C)n1-c1ccccc1F	none
CCC(C)N1C(=O)/C(=C/c2c(NCc3ccco3)nc3ccccn3c2=O)SC1=S (stereo unspecified)	TEAD-YAP block 43
COc1cncc(-c2cnc3ccc(NC4CCOCC4)nn23)c1	TEAD-YAP block 42
CC1=C(C#N)C(c2cc([N+](=O)[O-])ccc2OC(F)F)C(C#N)=C(C)N1	TEAD-YAP block 41.7
Cc1cc(C)n(C(=O)/C=C/c2ccccc2)n1	none
CCOC(=O)c1c(NC(=O)CSc2n[nH]c(-c3ccccc3)n2)sc(C(C)=O)c1C	none
O=C(NCCc1ccccn1)c1c(C(F)(F)F)nc2ccccn12	none
O=C(O)c1cc(O)c2c(c1)[C@@H]([C@H]1c3cc(C(=O)O)cc(O)c3C(=O)c3c(O[C@H]4O[C@H](CO)[C@@H](O)[C@H](O)[C@H]4O)cccc31)c1cccc(O[C@H]3O[C@H](CO)[C@@H](O)[C@H](O)[C@H]3O)c1C2=O	MITF primary 121
COCCNc1nccn2c(-c3ccccc3CO)cnc12	none
CN1C(=O)/C(=C/c2cc(Br)ccc2O)NC1=S	TEAD-YAP block 80
Cc1ccccc1-n1c(=S)sc2c(=O)n(-c3ccccc3)c(SCC(=O)NCc3ccccc3Cl)nc21	none
COc1ccc2c(c1)c(=O)c1ccccc1n2CC(=O)N1CCCC1	none
FC(F)(F)c1cccc(-c2cc(NCCCn3ccnc3)nc(-c3ccccn3)n2)c1	none
CN(C(=O)c1cccnc1)c1ccccc1	none
OCCNc1nc2ccccc2n1CN1CCCC1c1nc2ccccc2s1 (stereo unspecified)	none
COc1cc(C(=O)N/N=C(C)/C=C/c2ccccc2)cc(OC)c1OC	TEAD-YAP block 64
COc1ccc2c(c1)CC(C(=O)Nc1nc3ccc(-c4cn[nH]c4)cc3s1)CO2 (stereo unspecified)	none
Cc1cccc(OCC(=O)Nc2sc3c(c2C(N)=O)CCCC3)c1	TEAD-YAP block 53.0
CCN(CC)c1ccc(N=Cc2c(O)[nH]c(=S)[nH]c2=O)cc1	MITF primary 51
COc1ccccc1NC(=O)CCc1nc(-c2ccc(C(C)(C)C)cc2)no1	TEAD-YAP block 71
O=C1N[C@H](CO)C(=O)N2CCN(C(=O)c3ccccc3)C[C@H]12	none
O=S(=O)(NCc1cn2ccsc2n1)c1ccc(Oc2ccccc2)cc1	TEAD-YAP block 35
O=[N+]([O-])c1ccc(N2CCN(CCO)CC2)cc1NCCOc1ccc(Cl)cc1	none
CCCC(=O)Nc1nc2ccccc2s1	none
COc1ccc(OC)c(CCNC(=O)c2cc3c(C)nc4ccccc4c3o2)c1	TEAD-YAP block 46
c1ccc2c(NC3CC3)nc(N3CCCC3)nc2c1	TEAD-YAP block 32.3
Cc1ccc(NC(=O)CSc2ccc3ccccc3n2)c(C)c1	TEAD-YAP block 76.5
CCOC(=O)CNC(=O)/C=C/c1ccc(OC)c(OC)c1	none
CCOc1ccc(NC(=O)c2cnn3ccccc23)cc1	TEAD-YAP block 94
COC(=O)c1sccc1N/N=C(/C)c1ccc(Cl)s1	none
COc1ccc(/C(C)=N/NC(=O)c2ccccc2)cc1OC	none
COc1ccc(-c2nc(-c3cccs3)no2)cc1	TEAD-YAP block 75
Cc1ccnc(N=Cc2nc(-c3ccc(Br)cc3)oc2O)c1	none
COc1ccc(CN2CCN(Cc3ccc(SC)cc3)CC2)c(OC)c1OC	none
O=C(NCCCN1CCOCC1)c1oc(=O)c2ccccc2c1-c1ccccc1	none

High-throughput results as filed in PubChem BioAssay.
